Assay results as given in PubChem BioAssay (NCATS).
Where “and” joins values, the source holds several entries; their conditions need not be identical. Equal values may be shown once. Inconclusive results are not listed. Entries that show only a call come without a potency. Calls of active or inactive are those of the source. Unless noted, the call rests on the fitted dose curve; in most records, active means well fitted curve in the direction sought with a large enough effect; inconclusive means small, poorly fitted or top-dose-only effect, or another doubt; inactive means no such curve, though single readings can be large; an effect the other way counts as inactive or inconclusive.

Key:
[1] = Cell Viability - Jurkat (AID 426;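 active means dose-dependent loss of cell ATP signal giving a full or clear fitted curve, ranked by lower potency value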; further: potency means the concentration at half of the fitted maximal effect); settings: qHTS
In short: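 Cells of the human T-cell leukemia line Jurkat (E6-1) are seeded at 5000 per well, treated with compound across a concentration range for 40 hours at 37 °C, then lysed with CellTiter-Glo; luminescence reports ATP.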

[2] = Cell Viability - Hek293 (AID 427;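 active means compounds whose dose-response curve shows a full or clear partial loss of cell viability, called from curve shape rather than a numeric limit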;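 further: potency means the concentration at half of the fitted maximal effect; cells exposed to compound for 40 hours at 37 °C before reading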); settings: qHTS
In short: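 HEK293 cells in complete medium were exposed to compound for 40 hr at 37 °C, then cellular ATP was read by CellTiter-Glo luminescence. Data were normalized to DMSO (basal) and 100 uM tamoxifen (100% inhibition), and AC50 came from Hill fits.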

[3] = Cellular Toxicity (caspase-3) NIH 3T3 (AID 666); settings: NIH 3T3 caspase-3 activation, apoptosis/toxicity, 0% DMSO, 100% is 100 µM tamoxifen; series mostly up to 92.2 µM;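 further: caspase signal read after 16 h compound exposure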
In short: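 Cells were plated at 1000 per well and incubated 5 hr at 37°C, then compound was added for 16 hr. Caspase-Glo 3/7 reagent followed for 20 min at room temperature before luminescence was read.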

[4] = Cell Viability - LYMP2-001 (AID 921); settings: LYMP2-001 lymphoblastoid cell viability; series mostly up to 92.2 µM;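 further: cells exposed to compound for 24 h at 37 °C; nearly all actives have a fitted effect of over 70% in size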; further: potency means the concentration at half of the fitted maximal effect
In short: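 Human lymphoblastoid LYMP2-001 cells, 2500 per well, in complete medium, treated 24 h at 37 C. Viability from cellular ATP by CellTiter-Glo luminescence; AC50 from Hill-equation fits of qHTS concentration-response.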

[5] = MultiTox-Fluor Cytotoxicity Assay - LYMP1-002 - Dead Cells (AID 960); settings: LYMP1-002 lymphoblastoid cells, dead-cell protease fluorescence; series mostly up to 46.1 µM; further: nearly all actives have a fitted effect of over 60% in size
In short: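 Cells were plated, rested 5 hr, then treated with compound dilution series for 16 hr at 37 C. After adding substrate reagent and 60 min at room temperature, dead-cell protease fluorescence gave concentration-response curves fitted by the Hill equation.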

[6] = Cell Viability - LYMP2-004 (AID 966); settings: LYMP2-004 lymphoblastoid cell viability, qHTS; series mostly up to 92.2 µM;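 further: cells exposed to compound for 24 h; nearly all actives have a fitted effect of over 65% in size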
In short: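 qHTS cytotoxicity: human lymphoblastoid line, 24 hr compound treatment, 37 C, complete medium. Viability read as cellular ATP via luciferase luminescence; tetraoctylammonium bromide served as positive control.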

[7] = Cell Viability - LYMP2-009 (AID 968); settings: LYMP2-009 lymphoblastoid cell viability; series mostly up to 92.2 µM;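 further: cells exposed to compound for 24 h at 37 °C; nearly all actives have a fitted effect of over 55% in size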
[8] = Cell Viability - LYMP2-012 (AID 982); settings: LYMP2-012 lymphoblastoid cell viability qHTS; series mostly up to 92.2 µM;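 further: cellular ATP by luciferase luminescence where a drop means cytotoxicity; cells exposed to compound for one day before reading; nearly all actives have a fitted effect of over 55% in size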
[9] = Cell Viability - LYMP2-024 (AID 988); settings: LYMP2-024 lymphoblastoid cell viability; series mostly up to 92.2 µM;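 further: cells exposed to compound for 24 hr at 37 °C; nearly all actives have a fitted effect of over 60% in size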; further: potency means the concentration at half of the fitted maximal effect
In short: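 qHTS cytotoxicity, human lymphoblastoid line, complete medium; 24 h cpd treatment, 37 C; CellTiter-Glo ATP luminescence readout; tetraoctylammonium bromide positive control; AC50 via Hill fit.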

[10] = target: Estrogen receptor (Homo sapiens) (UniProt P03372); assay: qHTS assay for small molecule antagonists of estrogen receptor alpha signaling (AID 588513; active means well fitted curve in the direction sought with a large enough effect in the signal ratio, with a control signal flat, not every such curve was filed as active; the % refers to the signal ratio); settings: ER-alpha-UAS-bla HEK293, beta-lactamase ratio, antagonist mode; series mostly up to 76.9 µM
Sequence of Estrogen receptor (Homo sapiens) (P03372 whole entry, looked up): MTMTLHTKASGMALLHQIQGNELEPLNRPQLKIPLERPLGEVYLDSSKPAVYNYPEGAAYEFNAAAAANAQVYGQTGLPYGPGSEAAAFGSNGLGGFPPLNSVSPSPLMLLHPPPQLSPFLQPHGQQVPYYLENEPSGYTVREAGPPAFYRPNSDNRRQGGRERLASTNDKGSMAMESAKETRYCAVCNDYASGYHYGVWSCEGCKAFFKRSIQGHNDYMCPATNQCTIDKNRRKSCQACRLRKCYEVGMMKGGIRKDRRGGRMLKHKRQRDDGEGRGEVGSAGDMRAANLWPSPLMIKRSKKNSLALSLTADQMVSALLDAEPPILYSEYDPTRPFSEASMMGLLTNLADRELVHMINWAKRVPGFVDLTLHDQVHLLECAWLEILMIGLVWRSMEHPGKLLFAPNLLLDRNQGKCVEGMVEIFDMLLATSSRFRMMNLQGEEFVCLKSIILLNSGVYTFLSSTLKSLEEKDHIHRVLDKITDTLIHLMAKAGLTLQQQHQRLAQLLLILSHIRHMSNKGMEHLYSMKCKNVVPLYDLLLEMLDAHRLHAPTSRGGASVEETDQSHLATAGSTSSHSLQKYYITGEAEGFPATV
In short: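 ER-alpha-UAS-bla GripTite HEK 293 cells in 2% charcoal/dextran-treated FBS medium; compounds titrated (1:2, duplicate), then stimulated with 0.5 nM 17-beta-estradiol for 18 h at 37C. CCF4 beta-lactamase fluorescence; Hill-fit IC50 and efficacy.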

[11] = target: Peroxisome proliferator-activated receptor gamma (Homo sapiens) (UniProt P37231); assay: qHTS assay for small molecule agonists of peroxisome proliferator-activated receptor gamma signaling (AID 588536; active means well fitted curve in the direction sought with a large enough effect in the signal ratio, with a control signal flat, not every such curve was filed as active; the % refers to the signal ratio); settings: HEK293 PPARg-UAS-bla, beta-lactamase ratio, 16 h, percent of rosiglitazone response, DMSO as zero; series mostly up to 76.7 µM
Sequence of Peroxisome proliferator-activated receptor gamma (Homo sapiens) (P37231 whole entry, looked up): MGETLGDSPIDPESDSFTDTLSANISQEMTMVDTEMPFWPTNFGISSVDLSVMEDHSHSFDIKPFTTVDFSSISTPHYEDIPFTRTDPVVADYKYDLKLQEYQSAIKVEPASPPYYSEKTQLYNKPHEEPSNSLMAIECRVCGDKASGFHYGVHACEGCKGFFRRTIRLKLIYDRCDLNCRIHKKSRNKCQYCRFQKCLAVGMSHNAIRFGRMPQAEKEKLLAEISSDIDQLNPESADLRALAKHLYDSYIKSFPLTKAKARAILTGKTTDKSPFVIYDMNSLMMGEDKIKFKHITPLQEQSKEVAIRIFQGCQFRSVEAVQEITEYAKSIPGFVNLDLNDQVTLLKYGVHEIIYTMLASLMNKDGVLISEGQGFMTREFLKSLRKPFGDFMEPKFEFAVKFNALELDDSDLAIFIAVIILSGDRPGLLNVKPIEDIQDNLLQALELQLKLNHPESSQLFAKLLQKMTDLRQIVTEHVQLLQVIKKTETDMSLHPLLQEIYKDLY
In short: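 Cells were plated and held 6–6.5 h at 37 C, then compounds were added as a titration series. After a further 16 h, CCF4 dye was loaded for 2 h at room temperature and emission at 460/530 nm recorded.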

[12] = qHTS assay for small molecule agonists of retinoid X receptor alpha signaling (AID 588544); settings: HEK293T RXRa-UAS-bla, beta-lactamase reporter, 18 h; 530 nm emission
[13] = target: Thyroid hormone receptor beta (Homo sapiens) (UniProt P10828); assay: qHTS assay for small molecule agonists of thyroid hormone receptor beta signaling (AID 588545; calls by dose curve); settings: TR-UAS-bla GripTite HEK 293, beta-lactamase ratio, agonist mode, 18 h, percent of T3 response, DMSO as zero; series mostly up to 76.7 µM
Sequence of Thyroid hormone receptor beta (Homo sapiens) (P10828 whole entry, looked up): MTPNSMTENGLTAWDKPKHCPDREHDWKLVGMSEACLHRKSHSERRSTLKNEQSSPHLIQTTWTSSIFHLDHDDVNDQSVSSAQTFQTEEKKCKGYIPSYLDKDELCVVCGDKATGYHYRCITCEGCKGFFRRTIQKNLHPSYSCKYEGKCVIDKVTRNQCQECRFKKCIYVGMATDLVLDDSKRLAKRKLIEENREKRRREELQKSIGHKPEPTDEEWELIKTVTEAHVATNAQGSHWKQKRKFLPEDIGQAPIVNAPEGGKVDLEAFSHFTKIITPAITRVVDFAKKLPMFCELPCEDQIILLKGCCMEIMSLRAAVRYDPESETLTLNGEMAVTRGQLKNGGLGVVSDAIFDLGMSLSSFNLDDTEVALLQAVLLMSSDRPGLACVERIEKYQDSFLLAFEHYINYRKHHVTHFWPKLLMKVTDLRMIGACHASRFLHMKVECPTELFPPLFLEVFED
In short: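 Efficacy and EC50 values derive from Hill fits of qHTS titration data, normalized to 10 nM T3 and DMSO-only wells. HEK 293 reporter cells were stimulated for 18 hrs at 37 C, with beta-lactamase activity measured by CCF4 fluorescence.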

[14] = qHTS assay for small molecule activators of the p53 signaling pathway (AID 651743; active means well fitted activation curve with a large enough effect in the signal ratio, not every such curve was filed as active; the % refers to the signal ratio); settings: HCT-116 p53RE-bla, beta-lactamase FRET ratio, 16 h; activation: stronger effect = higher value
In short: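 Agonist-mode quantitative HTS in HCT-116 cells carrying a p53-response-element beta-lactamase reporter; 16 h compound treatment at 37 C, then FRET substrate loading for 2 h at room temperature and fluorescence read.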

[15] = target: Tumor necrosis factor (Homo sapiens) (UniProt P01375); assay: qHTS assay to identify small molecules that stimulate Tumor Necrosis Factor-alpha (TNF-alpha) secretion (AID 651757; active means well fitted curve in the direction sought with a large enough effect in the signal ratio; the % refers to the signal ratio); settings: Human cells, HTRF 665/615 ratio; series mostly up to 92.2 µM
Sequence of Tumor necrosis factor (Homo sapiens) (P01375 whole entry, looked up): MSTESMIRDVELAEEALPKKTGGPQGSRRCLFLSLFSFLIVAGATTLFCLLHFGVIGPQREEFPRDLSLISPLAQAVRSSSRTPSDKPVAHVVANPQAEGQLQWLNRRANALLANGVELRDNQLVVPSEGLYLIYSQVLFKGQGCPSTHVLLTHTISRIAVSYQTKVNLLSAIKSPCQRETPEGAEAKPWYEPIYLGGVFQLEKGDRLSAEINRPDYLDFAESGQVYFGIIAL
In short: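 Human monocytic THP-1 cells are plated, treated with compound and held at 37 C for 17 hrs. Labeled anti-TNF-alpha antibody mixture is then added; after 3 hr at room temperature, TR-FRET signal reports secreted TNF-alpha.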

[16] = target: Nuclear receptor ROR-gamma (Homo sapiens) (UniProt P51449); assay: qHTS assay for small molecule antagonists of the retinoid-related orphan receptor gamma (ROR-gamma) signaling pathway (AID 651802); settings: ROR-gamma antagonist cell reporter assay; series mostly up to 92.2 µM; further: nearly all actives have a fitted effect of over 60% in size; further: potency means the concentration at half of the fitted maximal effect
Sequence of Nuclear receptor ROR-gamma (Homo sapiens) (P51449 whole entry, looked up): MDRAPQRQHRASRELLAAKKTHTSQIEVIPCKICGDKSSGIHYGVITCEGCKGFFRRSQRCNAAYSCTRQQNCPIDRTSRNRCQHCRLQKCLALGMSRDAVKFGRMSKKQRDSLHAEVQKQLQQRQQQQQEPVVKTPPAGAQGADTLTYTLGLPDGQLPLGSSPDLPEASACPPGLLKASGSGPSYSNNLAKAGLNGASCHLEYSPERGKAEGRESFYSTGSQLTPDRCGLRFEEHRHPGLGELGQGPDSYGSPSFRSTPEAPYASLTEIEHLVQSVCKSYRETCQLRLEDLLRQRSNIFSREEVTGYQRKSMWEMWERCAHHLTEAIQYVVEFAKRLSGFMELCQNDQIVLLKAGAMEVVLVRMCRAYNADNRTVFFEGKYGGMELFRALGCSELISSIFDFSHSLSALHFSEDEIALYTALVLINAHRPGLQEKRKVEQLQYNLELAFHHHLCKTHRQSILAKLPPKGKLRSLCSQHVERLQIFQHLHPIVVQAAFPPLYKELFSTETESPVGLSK
In short: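 Steps: cells dispensed; compound or DMSO transferred by pin tool; doxycycline added to induce the ROR response element-driven luciferase; plates held 16hr at 37C; ONE-Glo added and luminescence measured.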

[17] = target: Mitogen-activated protein kinase 10 (Mus musculus) (UniProt Q61831); assay: JNK3 AlphaScreen Assay (AID 530; active means well fitted curve in either direction with a large enough effect, not every such curve was filed as active;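 further: kinase came from lysate of stimulated human HepG2 cells; signal reports phosphorylation of biotinylated GST-cJun 1-79 at Ser73 with 10 µM ATP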); settings: JNK3 lysate, c-Jun phosphorylation; series mostly up to 57.1 µM
In short: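 Phosphorylation of biotinylated GST-cJun(1-79) at Ser73 is measured by AlphaScreen proximity luminescence. Enzyme is JNK3 in HepG2 lysates activated with interleukin-1beta and tumor necrosis factor alpha; ATP is 10 uM final.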

[18] = target: Glucocorticoid receptor (Homo sapiens) (UniProt P04150); assay: qHTS assay for small molecule agonists of glucocorticoid receptor signaling (AID 588532; active means well fitted curve in the direction sought with a large enough effect in the signal ratio, with a control signal flat; the % refers to the signal ratio); settings: HeLa MMTV-bla, beta-lactamase ratio, agonist, 18 h; stronger effect = higher value; percent of dexamethasone control, DMSO zero
Sequence of Glucocorticoid receptor (Homo sapiens) (P04150 whole entry, looked up): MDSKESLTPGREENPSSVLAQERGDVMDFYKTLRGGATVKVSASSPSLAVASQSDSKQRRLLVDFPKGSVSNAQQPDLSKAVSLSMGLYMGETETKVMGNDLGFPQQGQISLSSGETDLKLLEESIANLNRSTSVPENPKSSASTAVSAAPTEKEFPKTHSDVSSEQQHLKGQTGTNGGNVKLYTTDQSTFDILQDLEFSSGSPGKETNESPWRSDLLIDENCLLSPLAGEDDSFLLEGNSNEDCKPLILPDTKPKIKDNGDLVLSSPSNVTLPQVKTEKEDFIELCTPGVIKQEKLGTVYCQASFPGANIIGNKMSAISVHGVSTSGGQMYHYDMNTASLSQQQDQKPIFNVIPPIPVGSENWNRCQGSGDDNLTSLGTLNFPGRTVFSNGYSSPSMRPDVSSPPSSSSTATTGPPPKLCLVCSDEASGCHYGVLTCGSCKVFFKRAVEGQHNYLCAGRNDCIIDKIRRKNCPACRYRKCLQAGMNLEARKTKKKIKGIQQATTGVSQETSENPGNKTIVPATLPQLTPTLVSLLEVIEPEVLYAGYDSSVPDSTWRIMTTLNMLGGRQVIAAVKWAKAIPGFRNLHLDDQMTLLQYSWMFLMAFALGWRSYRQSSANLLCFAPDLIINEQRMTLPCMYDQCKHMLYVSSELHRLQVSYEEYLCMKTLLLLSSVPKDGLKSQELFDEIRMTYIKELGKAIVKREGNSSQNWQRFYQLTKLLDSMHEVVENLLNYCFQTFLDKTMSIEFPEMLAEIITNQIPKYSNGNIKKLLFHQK
In short: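 Stimulation of a glucocorticoid response element-driven beta-lactamase gene was measured in HeLa cells. Responses were scaled between DMSO basal and 0.1 uM dexamethasone, then fitted for half-maximal stimulation.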

[19] = target: Glucocorticoid receptor (Homo sapiens) (UniProt P04150); assay: qHTS assay for small molecule antagonists of glucocorticoid receptor signaling (AID 588533; active means well fitted inhibition curve with a large enough effect in the signal ratio, with a control signal flat, not every such curve was filed as active; the % refers to the signal ratio;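 further: cells stimulated with 2 nM dexamethasone as agonist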); settings: HeLa MMTV-bla, GRE beta-lactamase ratio, antagonist mode, 18 h; series mostly up to 76.8 µM
In short: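 Antagonist-mode qHTS: compound titrations added to GRE-bla HeLa cells, then dexamethasone 2 nM final; 18 h, 37 C. CCF4 FRET fluorescence normalized to dexamethasone and DMSO; IC50 from Hill fit.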

[20] = qHTS assay for small molecule antagonists of the retinoid-related orphan receptor gamma (ROR-gamma) signaling pathway - cell viability counter screen (AID 720652; active means well fitted curve in the direction sought with a large enough effect in the repeat runs; an effect the other way counts as inactive or inconclusive;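 further: CHO reporter cells with doxycycline-induced ROR-gamma expression; compound exposure lasted 16 hr before ATP read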); settings: RORgamma reporter cell line viability counter screen; series mostly up to 92.2 µM
In short: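 Steps: seed CHO cells bearing TET-inducible ROR and ROR response element-luciferase; rest 5 hr at 37 C; add compound, then doxycycline; incubate 16 hr; add CellTiter-Glo and read luminescence as ATP-based viability.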

Structure (SMILES) | Potency [1] | Potency [2] | outcome [3] | Potency [4] | Potency [5] | Potency [6] | Potency [7] | Potency [8] | Potency [9] | Potency [10] | outcome [11] | max response [12] | outcome [13] | activation [14] | outcome [15] | Potency [16] | outcome [17] | activation [18] | Potency [19] | Potency [20]
CN=C=S | > 92 µM (inactive) | > 92 µM (inactive) | inactive | inactive | inactive | inactive | inactive | inactive | inactive | inactive | inactive | -13.3% and 3.16% | inactive | -0.537% (inactive) and -2.4% (inactive) | inactive | inactive | – | – | – | –
OCC(Br)CBr (centres undefined) | > 92 µM (inactive) | > 92 µM (inactive) | inactive | inactive | inactive | inactive | inactive | inactive | inactive | inactive | inactive | -16% | – | 1.53% (inactive) | inactive | inactive | inactive | 4.78% (inactive) | inactive | inactive
CC(C)(OO)c1ccccc1 | 28.3 µM (active) | > 92 µM (inactive) | – | 39.8 µM (active) | inactive | – | – | – | 31.6 µM (active) | inactive | inactive | 21.6% and -3.11% | inactive | 0.437% (inactive) and -4.93% (inactive) | inactive | 42.2 µM (active) | inactive | 1.9% (inactive) and -7.5% (inactive) | inactive | –
CC(C)(C)OO | > 92 µM (inactive) | > 92 µM (inactive) | inactive | inactive | inactive | inactive | inactive | inactive | inactive | – | inactive | 4.87% and -13.2% | inactive | 0.296% (inactive) | inactive | inactive | – | – | – | inactive
Cc1cccc(C#N)c1 | > 92 µM (inactive) | > 92 µM (inactive) | inactive | inactive | inactive | inactive | inactive | inactive | inactive | inactive | inactive | -7.67% | inactive | -3.72% (inactive) | inactive | inactive | inactive | -3.56% (inactive) | inactive | inactive
O=C=NC1CCCCC1 | > 92 µM (inactive) | > 92 µM (inactive) | inactive | inactive | inactive | inactive | inactive | inactive | inactive | inactive | inactive | -3.28% and -9.66% | inactive | -1.8% (inactive) and -1.61% (inactive) | inactive | inactive | inactive | 10.3% (inactive) | inactive | inactive
C=CC(C)=O | > 92 µM (inactive) | > 92 µM (inactive) | inactive | inactive | inactive | inactive | inactive | inactive | inactive | inactive | inactive | -8.63% | – | -2.21% (inactive) | inactive | inactive | inactive | -1.11% (inactive) | inactive | inactive
CCOP(=S)(OCC)Oc1ccc([N+](=O)[O-])cc1 | > 92 µM (inactive) | > 92 µM (inactive) | inactive | inactive | inactive | inactive | inactive | inactive | inactive | – | inactive | -6.89% and 6.11% | inactive | -1.79% (inactive) and -1.31% (inactive) and 2.7% (inactive) | inactive | inactive | inactive | 1.36% (inactive) and 0.403% (inactive) and 5.24% (inactive) | inactive | inactive
